The values that follow come from the supplement of paper PMC10849652.

About 7,900 targets were measured; listed, in parts, are those with a hit and a random draw of the rest. About 0.6% of all pairs of compound and target were hits. A number with no mark means an inactive call.

UniProt Q14118, sequence (Q14118 whole entry, looked up): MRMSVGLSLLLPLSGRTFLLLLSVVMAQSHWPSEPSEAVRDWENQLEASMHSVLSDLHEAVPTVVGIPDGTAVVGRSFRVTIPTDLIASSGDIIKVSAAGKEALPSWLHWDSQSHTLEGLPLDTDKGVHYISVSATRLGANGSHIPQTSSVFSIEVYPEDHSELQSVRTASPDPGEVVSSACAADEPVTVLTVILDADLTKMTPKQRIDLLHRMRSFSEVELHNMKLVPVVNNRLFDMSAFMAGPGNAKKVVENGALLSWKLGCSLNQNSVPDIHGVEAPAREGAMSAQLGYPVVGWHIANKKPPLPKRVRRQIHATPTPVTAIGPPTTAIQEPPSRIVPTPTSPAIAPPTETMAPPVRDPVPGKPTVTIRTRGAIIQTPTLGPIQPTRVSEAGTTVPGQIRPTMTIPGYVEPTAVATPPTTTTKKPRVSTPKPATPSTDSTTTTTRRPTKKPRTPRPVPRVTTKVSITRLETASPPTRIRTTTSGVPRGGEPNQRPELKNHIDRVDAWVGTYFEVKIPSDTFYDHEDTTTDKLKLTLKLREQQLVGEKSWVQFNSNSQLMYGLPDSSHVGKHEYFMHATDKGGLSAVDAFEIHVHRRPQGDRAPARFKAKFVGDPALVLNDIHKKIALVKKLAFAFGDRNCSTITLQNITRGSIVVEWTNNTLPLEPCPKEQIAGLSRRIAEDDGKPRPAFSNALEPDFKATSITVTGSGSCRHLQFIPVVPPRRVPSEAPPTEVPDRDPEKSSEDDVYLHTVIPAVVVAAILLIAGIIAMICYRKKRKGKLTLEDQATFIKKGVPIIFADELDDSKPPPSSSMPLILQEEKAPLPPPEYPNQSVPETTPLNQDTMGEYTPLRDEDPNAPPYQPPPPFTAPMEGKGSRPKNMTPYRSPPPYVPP
UniProt P39656, sequence (P39656 whole entry, looked up): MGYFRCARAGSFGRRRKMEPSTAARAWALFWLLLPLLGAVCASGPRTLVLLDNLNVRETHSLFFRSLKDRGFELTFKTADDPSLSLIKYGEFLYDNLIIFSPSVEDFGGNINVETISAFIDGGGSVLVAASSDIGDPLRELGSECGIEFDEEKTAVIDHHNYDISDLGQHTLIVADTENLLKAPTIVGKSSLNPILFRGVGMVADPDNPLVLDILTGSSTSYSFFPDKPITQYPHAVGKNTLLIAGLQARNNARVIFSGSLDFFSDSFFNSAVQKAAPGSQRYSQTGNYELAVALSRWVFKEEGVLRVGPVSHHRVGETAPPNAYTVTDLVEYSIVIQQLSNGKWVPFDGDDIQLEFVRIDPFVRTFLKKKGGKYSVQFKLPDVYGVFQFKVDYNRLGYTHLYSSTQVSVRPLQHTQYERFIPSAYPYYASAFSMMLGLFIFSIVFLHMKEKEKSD
UniProt Q9NRY5, sequence (Q9NRY5 whole entry, looked up): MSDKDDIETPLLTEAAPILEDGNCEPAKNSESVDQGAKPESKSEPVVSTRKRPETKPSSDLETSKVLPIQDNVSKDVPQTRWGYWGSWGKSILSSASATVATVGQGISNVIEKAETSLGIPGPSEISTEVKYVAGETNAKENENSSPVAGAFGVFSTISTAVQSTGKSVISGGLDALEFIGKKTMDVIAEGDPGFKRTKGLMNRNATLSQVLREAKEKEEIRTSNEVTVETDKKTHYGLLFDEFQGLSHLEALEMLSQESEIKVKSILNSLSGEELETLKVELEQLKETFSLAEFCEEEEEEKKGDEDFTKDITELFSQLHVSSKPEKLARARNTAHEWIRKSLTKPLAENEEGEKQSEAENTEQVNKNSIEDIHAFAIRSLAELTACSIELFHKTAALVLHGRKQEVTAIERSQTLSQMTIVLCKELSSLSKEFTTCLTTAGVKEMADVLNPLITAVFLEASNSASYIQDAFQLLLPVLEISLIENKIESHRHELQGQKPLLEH
UniProt P13498, sequence (P13498 whole entry, looked up): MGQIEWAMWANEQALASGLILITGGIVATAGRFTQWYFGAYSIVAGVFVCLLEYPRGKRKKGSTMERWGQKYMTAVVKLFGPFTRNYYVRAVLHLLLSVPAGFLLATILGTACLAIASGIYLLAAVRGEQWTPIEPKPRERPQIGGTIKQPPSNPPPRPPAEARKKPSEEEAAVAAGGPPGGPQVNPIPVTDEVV
UniProt Q9UPT5, sequence (Q9UPT5 whole entry, looked up): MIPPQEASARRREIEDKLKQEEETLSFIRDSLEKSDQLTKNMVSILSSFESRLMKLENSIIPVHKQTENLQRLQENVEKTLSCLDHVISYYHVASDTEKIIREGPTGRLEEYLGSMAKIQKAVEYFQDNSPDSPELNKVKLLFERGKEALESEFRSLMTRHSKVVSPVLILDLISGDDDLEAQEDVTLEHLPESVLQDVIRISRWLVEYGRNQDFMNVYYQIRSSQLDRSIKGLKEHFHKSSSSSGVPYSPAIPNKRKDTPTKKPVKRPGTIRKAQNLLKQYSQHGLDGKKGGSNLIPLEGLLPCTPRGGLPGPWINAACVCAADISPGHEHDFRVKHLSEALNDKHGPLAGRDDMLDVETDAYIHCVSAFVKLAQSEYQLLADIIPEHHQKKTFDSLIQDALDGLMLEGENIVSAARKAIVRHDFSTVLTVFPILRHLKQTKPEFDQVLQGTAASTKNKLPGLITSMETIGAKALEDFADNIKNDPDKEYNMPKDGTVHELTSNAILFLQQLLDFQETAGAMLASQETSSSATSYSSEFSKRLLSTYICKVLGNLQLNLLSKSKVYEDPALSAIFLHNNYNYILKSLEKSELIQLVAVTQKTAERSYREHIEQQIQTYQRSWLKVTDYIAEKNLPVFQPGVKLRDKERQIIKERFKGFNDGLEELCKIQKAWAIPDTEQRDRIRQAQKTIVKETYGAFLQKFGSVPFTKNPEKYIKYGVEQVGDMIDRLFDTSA
UniProt Q5NDL2, sequence (Q5NDL2 whole entry, looked up): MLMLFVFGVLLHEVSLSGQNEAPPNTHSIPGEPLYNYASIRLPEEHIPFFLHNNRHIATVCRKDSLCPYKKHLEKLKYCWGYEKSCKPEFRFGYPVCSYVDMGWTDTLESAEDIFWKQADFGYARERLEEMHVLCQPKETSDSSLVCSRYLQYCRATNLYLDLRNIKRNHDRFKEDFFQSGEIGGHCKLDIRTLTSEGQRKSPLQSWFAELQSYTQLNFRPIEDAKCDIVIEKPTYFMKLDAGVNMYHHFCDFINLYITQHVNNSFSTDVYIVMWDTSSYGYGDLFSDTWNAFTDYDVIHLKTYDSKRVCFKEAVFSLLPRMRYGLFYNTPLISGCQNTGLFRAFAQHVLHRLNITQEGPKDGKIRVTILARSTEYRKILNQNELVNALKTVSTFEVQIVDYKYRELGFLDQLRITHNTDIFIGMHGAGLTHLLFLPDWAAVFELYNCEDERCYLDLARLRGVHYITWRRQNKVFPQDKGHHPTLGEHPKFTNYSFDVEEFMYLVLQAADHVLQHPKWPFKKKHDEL
UniProt O94905, sequence (O94905 whole entry, looked up): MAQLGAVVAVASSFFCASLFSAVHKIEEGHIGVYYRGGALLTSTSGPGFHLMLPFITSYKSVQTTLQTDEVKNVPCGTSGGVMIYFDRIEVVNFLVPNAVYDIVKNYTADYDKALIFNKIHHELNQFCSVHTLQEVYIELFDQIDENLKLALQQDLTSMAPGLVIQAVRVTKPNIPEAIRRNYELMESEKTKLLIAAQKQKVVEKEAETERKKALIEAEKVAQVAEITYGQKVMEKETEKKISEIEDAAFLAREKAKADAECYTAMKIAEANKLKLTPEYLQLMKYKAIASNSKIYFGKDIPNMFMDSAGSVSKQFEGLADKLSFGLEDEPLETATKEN
UniProt Q9UK59, sequence (Q9UK59 whole entry, looked up): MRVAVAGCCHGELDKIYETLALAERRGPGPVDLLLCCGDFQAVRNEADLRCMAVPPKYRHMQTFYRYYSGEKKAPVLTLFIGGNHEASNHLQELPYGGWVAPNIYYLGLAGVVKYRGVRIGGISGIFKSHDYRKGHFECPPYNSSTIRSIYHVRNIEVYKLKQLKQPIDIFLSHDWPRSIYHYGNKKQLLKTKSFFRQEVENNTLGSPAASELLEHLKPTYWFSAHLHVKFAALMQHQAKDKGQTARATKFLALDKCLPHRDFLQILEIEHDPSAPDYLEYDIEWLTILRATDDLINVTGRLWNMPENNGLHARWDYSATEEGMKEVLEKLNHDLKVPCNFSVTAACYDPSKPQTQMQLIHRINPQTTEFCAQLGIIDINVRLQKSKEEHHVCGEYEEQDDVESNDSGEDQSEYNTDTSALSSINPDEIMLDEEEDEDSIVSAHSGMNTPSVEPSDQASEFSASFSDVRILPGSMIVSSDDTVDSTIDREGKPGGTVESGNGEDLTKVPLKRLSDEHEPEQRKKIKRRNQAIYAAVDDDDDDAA
UniProt Q6IAN0, sequence (Q6IAN0 whole entry, looked up): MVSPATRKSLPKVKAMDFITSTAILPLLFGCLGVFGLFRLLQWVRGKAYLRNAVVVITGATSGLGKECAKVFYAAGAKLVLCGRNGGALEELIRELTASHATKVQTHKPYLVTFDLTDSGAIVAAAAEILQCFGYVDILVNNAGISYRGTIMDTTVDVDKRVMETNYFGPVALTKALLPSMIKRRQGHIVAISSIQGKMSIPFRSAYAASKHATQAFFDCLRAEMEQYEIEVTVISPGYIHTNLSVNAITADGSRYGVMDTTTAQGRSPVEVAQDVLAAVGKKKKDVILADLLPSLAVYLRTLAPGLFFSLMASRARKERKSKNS
UniProt Q13011, sequence (Q13011 whole entry, looked up): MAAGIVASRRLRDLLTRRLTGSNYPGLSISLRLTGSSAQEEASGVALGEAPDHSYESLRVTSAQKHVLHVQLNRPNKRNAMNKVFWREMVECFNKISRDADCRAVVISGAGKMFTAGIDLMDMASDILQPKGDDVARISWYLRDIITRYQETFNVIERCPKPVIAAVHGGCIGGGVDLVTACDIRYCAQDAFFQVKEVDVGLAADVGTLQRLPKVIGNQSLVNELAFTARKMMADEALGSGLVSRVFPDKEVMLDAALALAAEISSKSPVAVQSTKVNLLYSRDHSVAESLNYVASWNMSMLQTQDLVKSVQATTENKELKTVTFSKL

Compound in the first assay: COc1cc(C(=O)O)ccc1NC(=O)[C@@H]1N[C@@H](CC(C)(C)C)[C@](C#N)(c2ccc(Cl)cc2F)[C@H]1c1cccc(Cl)c1F [idasanutlin]
As to the kind of experiment: log2 fold change, soluble protein after heating vs DMSO (PISA); higher = thermal stabilisation; K562 cells, 10 uM, 30 min; active = over 0.2 and 3.5 SD of the protein, either way, in both replicates (recomputed). The essentials: (§1)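 Quantification of soluble protein used TMTpro 16plex LC-MS/MS, with channel sums equalised. Samples were the supernatant after 21,000xg for 90 min of pooled aliquots from K562 cells (2×10^6 cells/mL) treated with 10 μM compound for 30 min, heated for 3 min over 48°C-58°C, and extracted in PBS with 0.5% NP-40 at 4°C. Values, from duplicates, describe thermal stability against control samples on a log2 fold-change scale.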
As to DNAJB12 (UniProt Q9NXW2), the log2 fold change was -0.006.
As for DHFR (UniProt P00374), the log2 fold change is -0.051.
With DFFB (UniProt O76075), the log2 fold change was -0.03.
On to EXOC5 (UniProt O00471), for which the log2 fold change is -0.079.
The same measure, in the same setting: in the case of DCTPP1 (UniProt Q9H773) it was -0.061.
On to DHX40 (UniProt Q8IX18), for which the log2 fold change was 0.025.
Same read-out and setting: the result for EOGT (UniProt Q5NDL2) reads 0.036.
In the case of DHCR7 (UniProt Q9UBM7), the log2 fold change was -0.278.
Still for that read-out and setting: in the case of CUTA isoform 2 (UniProt O60888) it was 0.002; in that of ERLIN1 (UniProt O75477), 0.128.
Consider EXOC1 (UniProt Q9NV70), for which the log2 fold change is -0.084.
On the same count and under the same terms, in the case of CUX1 isoform 2 (UniProt Q13948) it was -0.043.
For DNM2 (UniProt P50570), the log2 fold change was -0.078.
For DHRS7B (UniProt Q6IAN0), the log2 fold change was -0.03.
Same read-out and setting: the result for DIP2A (UniProt Q14689) reads -0.047; that for FAM114A2 (UniProt Q9NRY5), -0.036; that for FAF2 (UniProt Q96CS3), 0.007.
In the case of ECH1 (UniProt Q13011), the log2 fold change is -0.134.
Regarding DDOST (UniProt P39656), the log2 fold change is 0.013.
In the case of DCAF6 isoform 3 (UniProt Q58WW2), the log2 fold change was -0.026.
For DHCR24 (UniProt Q15392), the log2 fold change is -0.087.
In the case of DNAH11 (UniProt Q96DT5), the log2 fold change was 0.03.
For the target DCAF13 (UniProt Q9NV06), the log2 fold change is 0.17.
CYBA (UniProt P13498): the log2 fold change is 0.017.
As for FADS1, A0A0A0MR51, the log2 fold change is 0.055.
On the same count and under the same terms, the result for DPP8 (UniProt Q6V1X1) reads -0.112; that for DDB1 (UniProt Q16531), -0.029.
For the target CUX1 isoform 3 (UniProt P39880), the log2 fold change was 0.012.
On the same count and under the same terms, in the case of EHBP1L1 (UniProt Q8N3D4) it was -0.021; in that of EXOC7 (UniProt Q9UPT5), -0.076; in that of DHX36 (UniProt Q9H2U1), 0.017.
In the case of DBR1 (UniProt Q9UK59), the log2 fold change is 0.015.
As to ERLIN2 (UniProt O94905), the log2 fold change was 0.09.
In the case of DAG1 (UniProt Q14118), the log2 fold change was -0.047.
In the case of EFL1 (UniProt Q7Z2Z2), the log2 fold change is -0.071.
For DHRS3 (UniProt O75911), the log2 fold change is -0.107.
For the target FAM160B1 (UniProt Q5W0V3), the log2 fold change was -0.053.
On to EHD2 (UniProt Q9NZN4), for which the log2 fold change was -0.025.
As to DTWD1 (UniProt Q8N5C7), the log2 fold change was -0.115.
Turning to FAM177A1 isoform 2 (UniProt Q8N128), the log2 fold change is -0.02.

Compound in the next assay: COc1cc(Nc2ncc3c(n2)-c2ccc(Cl)cc2C(c2c(F)cccc2OC)=NC3)ccc1C(=O)O [alisertib]
The assay is described as above. The gist of the method: as §1
On to DNAJB12 (UniProt Q9NXW2), for which the log2 fold change was -0.081.
Turning to DHFR (UniProt P00374), the log2 fold change was -0.08.
Regarding DFFB (UniProt O76075), the log2 fold change is -0.004.
Turning to EXOC5 (UniProt O00471), the log2 fold change is -0.01.
As for DCTPP1 (UniProt Q9H773), the log2 fold change is -0.067.
Consider DHX40 (UniProt Q8IX18), for which the log2 fold change was -0.146.
Still for that read-out and setting: in the case of EOGT (UniProt Q5NDL2) it was 0.028.
Take DHCR7 (UniProt Q9UBM7): the log2 fold change is 0.01.
Turning to CUTA isoform 2 (UniProt O60888), the log2 fold change was -0.055.
Consider ERLIN1 (UniProt O75477), for which the log2 fold change is -0.092.
EXOC1 (UniProt Q9NV70): the log2 fold change is 0.015.
As for CUX1 isoform 2 (UniProt Q13948), the log2 fold change was 0.012.
As to DNM2 (UniProt P50570), the log2 fold change was -0.073.
Same read-out and setting: in the case of DHRS7B (UniProt Q6IAN0) it was 0.012; in that of DIP2A (UniProt Q14689), 0.357.
As for FAM114A2 (UniProt Q9NRY5), the log2 fold change is -0.038.
On the same count and under the same terms, in the case of FAF2 (UniProt Q96CS3) it was 0.004; in that of ECH1 (UniProt Q13011), 0.033.
The same measure, in the same setting: the result for DDOST (UniProt P39656) reads -0.065; that for DCAF6 isoform 3 (UniProt Q58WW2), -0.081; that for DHCR24 (UniProt Q15392), -0.123.
As to DNAH11 (UniProt Q96DT5), the log2 fold change is -0.025.
On to DCAF13 (UniProt Q9NV06), for which the log2 fold change is -0.067.
With CYBA (UniProt P13498), the log2 fold change is -0.044.
With FADS1, A0A0A0MR51, the log2 fold change is -0.007.
Take DPP8 (UniProt Q6V1X1): the log2 fold change was -0.01.
For the target DDB1 (UniProt Q16531), the log2 fold change is -0.06.
Regarding CUX1 isoform 3 (UniProt P39880), the log2 fold change is -0.047.
In the case of EHBP1L1 (UniProt Q8N3D4), the log2 fold change was -0.098.
With EXOC7 (UniProt Q9UPT5), the log2 fold change is -0.024.
DHX36 (UniProt Q9H2U1): the log2 fold change is 0.025.
Regarding DBR1 (UniProt Q9UK59), the log2 fold change was -0.018.
With ERLIN2 (UniProt O94905), the log2 fold change is -0.085.
Consider DAG1 (UniProt Q14118), for which the log2 fold change was -0.075.
With EFL1 (UniProt Q7Z2Z2), the log2 fold change was -0.013.
On to DHRS3 (UniProt O75911), for which the log2 fold change was 0.008.
Same read-out and setting: in the case of FAM160B1 (UniProt Q5W0V3) it was -0.096.
Regarding EHD2 (UniProt Q9NZN4), the log2 fold change is -0.02.
The same measure, in the same setting: the result for DTWD1 (UniProt Q8N5C7) reads -0.057; that for FAM177A1 isoform 2 (UniProt Q8N128), 0.013.
